Measured values: paper PMC5540273 (PLoS ONE, 2017)

Legend:
Conditions in all cases: concentration: 1 μM, replicates: in singlicate; n = 1
[1] = tested on: MARK4
[2] = tested on: MAST1
[3] = tested on: T1, MEK1
T1 construct: gene MAP2K1

[4] = tested on: T2, MEK2
T2 construct: gene MAP2K2

[5] = tested on: T3, MEK3
T3 construct: gene MAP2K3

[6] = tested on: T4, MEK4
T4 construct: gene MAP2K4

[7] = tested on: T5, MEK5
T5 construct: gene MAP2K5

[8] = tested on: T6, MEK6
T6 construct: gene MAP2K6

[9] = tested on: MELK
[10] = tested on: MERTK
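Further: KINOMEscan kinase panel screen.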

SMILES	%Inh [1] [%]	%Inh [2] [%]	%Inh [3] [%]	%Inh [4] [%]	%Inh [5] [%]	%Inh [6] [%]	%Inh [7] [%]	%Inh [8] [%]	%Inh [9] [%]	%Inh [10] [%]
Nc1ncnc2c1ncn2-c1ccc(Cl)cc1 [AH2635]	13	0	0	0	0	12	48	0	0	10
CN1C(=O)C(Nc2ccccc2)=C(c2ccccc2)C1=O [SB-300079]	12	100	19	34	25	18	41	0	0	0
COc1cc(Nc2nccc(N3CCC(NC(=O)C4COc5ccccc5O4)C3)n2)cc(OC)c1OC (stereo not drawn) [GSK1379761]	0	0	25	0	0	0	97.2	0	11	36
CCS(=O)c1ccc(-c2coc3ccc(-c4nnc(C)o4)cc23)cc1 (stereo not drawn)	0	53	0	8	6	23	22	0	0	0
COC(=O)c1c(-c2ccccc2)c2cc(Br)ccc2c(=O)n1Cc1ccc(S(C)(=O)=O)cc1	1	21	13	7	2	17	29	17	12	4
CCn1c(-c2nonc2N)nc2ccccc21 [SB-693162/GW549034]	0	5	30	25	47	48	18	0	15	0
CCc1nc(-c2cccc(C)c2)c(-c2ccncc2)s1	0	0	2	48	23	0	34	0	0	0
COc1cc2ncn(-c3cc(OCCCc4ccccc4)c(C(N)=O)s3)c2cc1OC [GSK205189]	0	0	0	0	0	0	96.8	0	0	0
CCC(=O)c1c(-c2ccccc2)c2cc(Cl)ccc2c(=O)n1Cc1cc(S(C)(=O)=O)n(CCC(C)(C)O)n1	0	0	11	19	23	40	0	8	16	13
COc1cc(OC)cc(-c2cc3cnc(N)nc3nc2NC(=O)NC(C)(C)C)c1	0	0	0	0	0	0	0	0	0	0
O=c1cc(N2CCOCC2)nc2n(Cc3ccc(F)c(Cl)c3)ccn12 [GSK2297099]	0	0	0	0	0	5	1	14	0	0
COc1cccc(-n2cnc3c(N)ncnc32)c1 [SKF-97416]	0	59	12	12	43	36	80	18	0	0
OCCCNc1nccc(-c2c(-c3cccc(C(F)(F)F)c3)nn3cc(C(F)(F)F)ccc23)n1 [GW630813]	0	0	0	0	0	0	7	0	0	12
Nc1nc(N)c2nc(-c3ccccc3)[nH]c2n1 [SKF-12778]	11	0	0	13	0	1	18	0	9	47
Cc1nnc(-c2ccc3ncn(-c4ccc(S(C)=O)cc4)c3c2)o1 (stereo not drawn)	0	0	2	22	15	8	0	13	13	1
Cc1nc(N(C)[C@H]2CN(C(=O)CC#N)CC[C@H]2C)c2cc[nH]c2n1	12	0	2	4	10	0	0	0	0	24
Nc1ncnc2c1ncn2-c1cccc(F)c1 [SKF-97560]	0	19	34	31	43	22	31	0	22	24
COC(=O)c1c(-c2ccccc2)c2cc(Br)ccc2c(=O)n1Cc1ccc(NC(=O)CCC(=O)O)cc1	4	29	0	3	11	10	10	21	7	3
Cc1ccccc1COc1cc(-n2cnc3cc(Cl)ccc32)sc1C(N)=O [GW813349]	8	0	6	14	19	0	59	0	33	16
CCC(=O)c1c(-c2ccccc2)c2cc(Cl)ccc2c(=O)n1Cc1cc(S(C)(=O)=O)n(CC(N)=O)n1	5	0	1	40	0	0	15	0	0	0
CCC(=O)c1c(-c2ccccc2)c2cc(Cl)ccc2c(=O)n1Cc1cc(S(C)(=O)=O)n(CC(F)F)n1	0	0	1	12	0	18	0	0	0	0
COc1ccc(-n2cnc3c(N)ncnc32)cc1 [SKF-97236]	19	0	0	0	11	29	56	0	0	35
Cc1cccc(-c2nc(Nc3ccc4c(cnn4C)c3)c3ccccc3n2)n1 [GW876731]	8	100	0	0	0	0	0	5	0	0

SMILES	%Inh [1] [%]	%Inh [2] [%]	%Inh [3] [%]	%Inh [4] [%]	%Inh [5] [%]	%Inh [6] [%]	%Inh [7] [%]	%Inh [8] [%]	%Inh [9] [%]	%Inh [10] [%]
COc1cc2ncn(-c3cc(OCc4ccncc4)c(C(N)=O)s3)c2cc1OC [GSK336313]	0	0	3	4	0	8	88	44	0	0
COc1cc2nccc(Nc3cccc(Oc4ccccc4)c3)c2cc1OC.Cl [GW284543]	1	7	87	88	0	0	99.9	0	8	0
Cl.c1ccc(Cn2cnc3cc(Nc4ncnc5ccccc45)ccc32)cc1 [GW272142]	0	0	0	0	0	8	56	0	13	10
Fc1cccc(CSc2nnc(-c3ccc4c(c3)CCO4)o2)c1	0	0	3	5	6	5	14	0	0	2
COc1cc2ncn(-c3cc(OCc4ccc(S(C)(=O)=O)cc4)c(C(N)=O)s3)c2cc1OC [GW869979]	0	5	30	25	28	6	81	0	8	0
Cc1ccc(-c2ccc3c(ccc4sc5c(c43)NC[C@@H](C)N=C5N(C)C)n2)cn1	0	0	0	0	0	0	0	2	0	0
C[C@@H]1CC[C@H](C(=O)NC2CCCCC2)CN1c1cc(-c2ccc3c(N)n[nH]c3c2)nc(N)n1 [GSK2291363]	11	0	0	0	18	27	35	9	26	33
CCC(=O)c1c(-c2ccccc2)c2cc(Cl)ccc2c(=O)n1Cc1ccc(C(=O)O)cc1	0	11	0	3	0	0	0	0	0	0
O=C(NCc1cccs1)c1cc(C(=O)c2c(Cl)cccc2Cl)c[nH]1 [GW823670]	0	0	4	25	1	0	7	5	26	0
Cl.NS(=O)(=O)c1cccc(Nc2cc(-c3ccc(F)cc3)n[nH]2)c1 [GW824645]	6	9	12	45	22	27	70	0	0	0
Cc1cc(Nc2nc(-c3cccc(C)n3)nc3ccccc23)ccn1 [GW872411]	27	0	2	9	12	0	4	0	0	25
COc1cccc(C2=C(N(C)c3ccccc3)C(=O)NC2=O)c1 [SB-334865]	1	0	0	0	0	4	6	0	0	18
FC(F)(F)c1ccc(-c2ncn(CCCN3CCOCC3)c2-c2ccncc2)cc1 [SB-217780]	20	23	0	0	27	3	33	0	2	0
O=C(Nc1n[nH]c2nc(-c3ccccc3)c(Cl)cc12)C1CC1 [SB-734909]	25	12	11	0	45	24	50	0	0	0
COc1cc(Nc2ccnc3ccc(C(F)(F)F)cc23)cc(OC)c1OC [GW577382]	11	4	14	0	0	32	50	0	13	27
CC(C)(C)c1ccc(C(=O)Nc2cn3cc(-c4ccccc4)ccc3n2)cc1	0	0	0	45	25	0	75	0	0	0
O=C(Nc1n[nH]c2cc(-c3ccccc3F)ccc12)C1CC1 [SB-733371]	0	52	0	14	16	0	48	0	0	0
CCn1c(-c2ccoc2)nc2cnccc21 [SB-733887]	0	9	18	0	5	14	38	0	22	5
COc1cc(Nc2nccc(N3CCC(NC(=O)C(C)c4ccc(Cl)cc4)C3)n2)cc(OC)c1OC (stereo not drawn) [GSK1379757]	11	0	0	0	0	5	59	0	6	0
Nc1n[nH]c2nnc(-c3ccccc3)c(-c3ccccc3)c12 [GW554060]	0	9	0	0	5	14	30	0	18	0
O=C(Nc1ccc2c(c1)OCO2)NC1CCN(c2ccnc(NCc3ccc(F)cc3)n2)CC1 [GSK1379859]	20	0	0	0	6	0	8	0	100	26
CCCC(=O)Nc1n[nH]c2ncc(-c3cccc4ccccc34)cc12 [SB-642057]	0	0	4	8	0	0	12	0	33	0
Nc1nccc2scc(-c3ccc4c(c3)CCN4C(=O)Cc3ccccc3)c12 [GSK2576924]	0	0	2	7	0	5	93.2	6	16	22

SMILES	%Inh [1] [%]	%Inh [2] [%]	%Inh [3] [%]	%Inh [4] [%]	%Inh [5] [%]	%Inh [6] [%]	%Inh [7] [%]	%Inh [8] [%]	%Inh [9] [%]	%Inh [10] [%]
COc1ccc(-c2cc3c(C)nc(N)nc3n([C@H]3CC[C@H](O)CC3)c2=O)cn1	0	0	0	0	0	0	0	0	3	0
Cc1nn2c(=O)cc(N3CCOCC3)nc2n1Cc1cccc(Cl)c1Cl [GSK2342769]	0	2	0	0	0	31	0	0	8	10
Nc1nc(-c2ccccc2F)c(-c2ccnc3ccccc23)s1 [GW560459]	0	0	0	0	0	40	50	5	0	0
CN1C(=O)C(Nc2cc(Cl)c(O)c(Cl)c2)=C(c2ccc(Cl)cc2)C1=O [SB-404321]	0	41	0	0	29	0	25	0	0	30
O=C(Nc1n[nH]c2nc(-c3ccccc3)c(Br)cc12)C1CC1 [SB-708998]	0	0	0	0	0	21	42	0	6	27
COc1ccc(CNC(=O)NC2CCN(c3ccnc(Nc4ccc(F)cc4)n3)C2)cc1 (stereo not drawn) [GSK1379706]	3	53	29	21	0	28	25	12	21	39
O=C1NC(=O)C(c2ccccc2)=C1Nc1cccc(O)c1 [SB-390534]	0	33	16	14	10	12	29	0	4	9
CCS(=O)(=O)c1ccc(OC)c(Nc2ncc(-c3ccc(F)cc3)o2)c1.Cl [GW591947]	0	0	0	0	0	6	18	0	0	28
COc1cc2nccc(Nc3ccc(OCc4ccc(NC(C)=O)cc4)cc3)c2cc1OC.Cl [GW440135]	8	0	19	0	14	2	99.6	0	0	40
COc1cc2ncn(-c3cc(OCc4ccncc4Br)c(C(N)=O)s3)c2cc1OC [GW854278]	39	3	0	13	0	16	98.8	0	17	11
COc1ccc(Nc2nccc(N3CCC(NS(=O)(=O)c4ccc(NC(C)=O)cc4)C3)n2)cc1 (stereo not drawn) [GSK1379729]	0	0	0	10	12	5	36	0	17	25
COc1cccc(C2=C(Nc3cccc(C(=O)O)c3)C(=O)NC2=O)c1 [SB-390770]	23	35	0	10	0	16	4	0	21	3
Cc1cccc(-c2cc(-c3c[nH]nc3-c3ccccn3)ccn2)c1 [GW679395]	0	0	0	0	0	36	27	0	0	12
CCCNC(=O)Nc1ccc(Oc2ncnc3ccn(C)c23)cc1	9	0	0	0	0	10	61	14	7	13
Cc1c(Cn2c(C)nn3c(=O)cc(N4CCO[C@H](C)C4)nc23)cccc1C(F)(F)F [GSK2373690]	0	0	0	0	0	12	1	0	0	14
Cc1ccc(Oc2ccc(Nc3ncnc4cc[nH]c34)cc2C)cn1	19	49	37	25	0	0	99.7	9	0	0
COc1ccc(-c2cc3c(C)nc(N)nc3n([C@H]3CC[C@H](OCCO)CC3)c2=O)cn1	0	0	0	0	5	0	0	16	19	0
Nc1ncnc2c1ncn2-c1cccc2ccccc12 [SKF-97184]	29	53	5	24	38	8	26	22	0	0
O=C(NCCNc1ccnc(Nc2ccc(F)cc2)n1)Nc1ccc2c(c1)OCO2 [GSK1379882]	0	4	9	19	4	10	9	8	8	0
CCc1ccc(-c2ccc3c(c2)-c2nn(C)cc2S(=O)(=O)N3C)cc1	16	0	53	18	17	0	27	0	0	0
Cn1c(=O)c(F)c(Nc2ccc(I)cc2F)c2c(=O)n(OC[C@H](O)CO)cnc21	33	37	99.6	99.1	0	0	0	0	13	5
COc1ccc(-c2coc3ccc(-c4nnc(SCc5cccc(C#N)c5)o4)cc23)cc1	13	31	4	13	0	38	21	16	11	0
COC(=O)c1c(-c2ccccc2)c2cc(C)ccc2c(=O)n1Cc1ccccc1	0	0	0	0	0	0	0	10	0	0
